Source: PubChem
Most compounds without a hit are left out; they make up all but 0.86% or so of the library.
RECQ1 inh-1: inhibitors of human RECQ1 DNA helicase. Potency, µM (titrated, usually from 57.3 µM), for the others: top-dose activity, negative = inhibition, actives largely listed as inhibitors. actives 0.54% (n = 240,000). RECQ1 DNA unwinding, red fluorescence kinetic read;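 also: plate controls were vehicle for no effect and no enzyme for full effect; nearly all actives have a fitted effect of over 30% in size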
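RECQ1T1 50 nM; forked duplex (20 bp + 30-nt ss tails) 200 nM, ATP 2 mM final; pH 8.0, 2 mM MgCl2, 2.5 ug/ml poly(dI-dC); 15 min compound preincubation; discontinuous kinetic read over 2 h at RT.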
Tb PGK inh: inhibitors of T. brucei phosphoglycerate kinase. P07378. Potency, µM (titrated, usually from 57.5 µM), inactives show at the highest dose activity change, negative = inhibition, most hits filed as inhibitors. actives 0.043% (n = 380,000). AID 602233. PGK/GAPDH coupled, Kinase-Glo luminescence, 60 min; also: nearly all actives have a fitted effect of over 60% in size
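Luminescent ATP detection (Kinase-Glo Plus) follows a 60-minute room-temperature incubation, with wells lacking PGK as controls. Buffer: 100 mM TEA (pH 7.6), 5 mM MgCl2, 0.01% Tween-20. Coupling enzyme GAPDH (100 nM final) supplies unstable 1,3-BPG in-well.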
FEN1 inhibitor: human FEN1 inhibition; P39748; Recombinant FEN1 flap cleavage, fluorescence, 15 min; Potency, µM (top dose mostly 114 µM), inactives show at the highest dose activity change, negative = inhibition, usual class: inhibitors; actives 0.35% (n = 390,000); also: nearly all actives have a fitted effect of over 65% in size
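Potency values derive from four-parameter Hill fits of normalized qHTS data. The reaction used 10 nM FEN1 preincubated 15 min at room temperature with compound, then 50 nM DNA substrate, read at 0 and 15 min.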
GLS inhibitor: glutaminase GLS (human) inhibition; GLS enzymatic activity, qHTS titration; Potency, µM (titrated, usually from 45.5 µM), for the others: top-dose activity change, negative = inhibition, hits mostly inhibitors; actives 0.21% (n = 410,000)
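Enzyme dispensed in phosphate buffer (45 mM, pH 8.2, 0.02% Tween-20), compounds pinned in, then 1 mM L-glutamine solution and the glutamate oxidase–HRP–Amplex Red mix added; fluorescence read immediately and again after 30 min at room temperature.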
BLM helicase inh: Bloom syndrome helicase (human) inhibition; P54132; recombinant BLM DNA unwinding, fluorescence dequenching; Potency, µM (series often up to 56.1 µM), without a hit: top-dose activity change, negative = inhibition, most hits filed as inhibitors; actives 0.2% (n = 350,000); AID 2528;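 also: plate controls were vehicle for no effect and no enzyme for full effect; nearly all actives have a fitted effect of over 35% in size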
APEX1 inh: APE1 (human) endonuclease inhibition | actives 0.35% (n = 350,000) | P27695 | recombinant APE1, TAMRA/BHQ-2 abasic DNA cleavage fluorescence | Potency, µM (doses to about 65.8 µM), without a hit: at the highest dose activity change, negative = inhibition, actives largely listed as inhibitors | AID 2517;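 also: plate controls were vehicle for no effect and reference inhibitor for full effect; nearly all actives have a fitted effect of over 55% in size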
Target sequence (P27695 whole entry, looked up): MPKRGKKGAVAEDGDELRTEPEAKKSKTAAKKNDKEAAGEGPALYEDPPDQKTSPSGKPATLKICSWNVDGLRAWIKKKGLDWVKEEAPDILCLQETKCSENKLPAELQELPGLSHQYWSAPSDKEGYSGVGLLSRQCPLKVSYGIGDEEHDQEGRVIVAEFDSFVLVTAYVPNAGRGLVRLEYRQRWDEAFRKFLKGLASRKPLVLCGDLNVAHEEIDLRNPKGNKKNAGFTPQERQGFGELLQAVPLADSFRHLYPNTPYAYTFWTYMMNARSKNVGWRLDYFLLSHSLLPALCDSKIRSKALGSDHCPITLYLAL
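Activity was derived from the fluorescence gain between first and third kinetic reads (60 s intervals, ex 525/em 598 nm) after 50 nM THF-abasic TAMRA/BHQ-2 duplex was added to 0.75 nM APE1 preincubated 15 min with compound.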
RECQ1 inh conf: confirmation of human RECQ1 helicase inhibitors. shares compounds with RECQ1 inh-1. RECQ1 helicase DNA unwinding, fluorescence. Potency, µM (doses to about 229 µM), without a hit: top-dose activity change, negative = inhibition, most hits filed as inhibitors. actives 28% (n = 610). AID 2708; also: nearly all actives have a fitted effect of over 45% in size
ADP FP counter: ADP displacement flagged in RECQ1 inhibitor counter-screen. shares compounds with RECQ1 inh-1. ADP fluorescence polarization displacement counterscreen. Potency, µM (series often up to 228 µM), for inactives: at the highest dose activity change, negative = inhibition, usual class: inhibitors. actives 27% (n = 530). AID 2711; also: nearly all actives have a fitted effect of over 45% in size
RECQ1 inh-2: RECQ1 helicase inhibition confirmed, round 2 | shares compounds with RECQ1 inh-1 | recombinant RECQ1 DNA unwinding, red fluorescence | Potency, µM (titrated, usually from 119 µM), for inactives: top-dose activity, negative = inhibition, actives largely listed as inhibitors | actives 15% (n = 1,100); also: nearly all actives have a fitted effect of over 50% in size
Active calls of the source: *; i = inactive; ? = inconclusive; · = not tested or not shown; ! = not confirmed by another sample; [ ] = another dose, or the depositor's remark. Calls follow the shape of the dose curve; as a rule, active = well fitted curve in the direction sought with a large enough effect; inconclusive = small, poorly fitted or top-dose-only effect, or another doubt; inactive = no such curve, though single readings can be large; an effect the other way counts as inactive or inconclusive. Unless noted, % is scaled to controls: 0 for no effect and ±100 for the full control effect; potency is read from the fitted curve at half-maximal effect.

SMILES	RECQ1 inh-1	Tb PGK inh	FEN1 inhibitor	GLS inhibitor	BLM helicase inh	APEX1 inh	RECQ1 inh conf	ADP FP counter	others
CN1C(=O)/C(=C\c2ccc(N3CCCCCC3)cc2)C(=O)NC1=S	-6%	-6%	-8%	0%	-7%	7%	·	·
CCN(CC)C(=O)N[C@@H]1C=C2c3cccc4[nH]cc(c34)C[C@H]2N(C)C1	?	·	·	6%	-8%	·	-6%	22µM*
O=C1CC(N2CC=C(c3ccccc3)CC2)C(=O)N1c1ccc(F)cc1 (centres undefined)	28µM*	-2%	-4%	-4%	-7%	-6%	·	·	RECQ1 inh-2=-24%
C=C1C(=O)O[C@H]2C[C@@H](C)[C@@H]3C=CC(=O)[C@@]3(C)C[C@H]12	-7%	-9%	1%	5%	-1%	1%	·	·
O=C(O)Cn1cc(C=C2C(=O)NC(=O)NC2=O)c2ccccc21	·	4%	-3%	3%	1%	21%	·	·
CCCCC/C=C\C/C=C\C/C=C\C/C=C\CCCC(=O)NCCO	-3%	·	·	·	?	1%	·	·
CN1C[C@H](C(=O)N[C@]2(C)O[C@@]3(O)[C@@H]4CCCN4C(=O)[C@H](Cc4ccccc4)N3C2=O)C=C2c3cccc4[nH]cc(c34)C[C@H]21	?	·	·	18%	-12%	?	?	7.1µM*
CCCCC/C=C\C/C=C\C/C=C\C/C=C\CCCC(=O)NCc1ccoc1	11µM*	·	·	·	?	?	·	·	RECQ1 inh-2=?
COc1ccc(NS(=O)(=O)c2ccc3c(c2)oc(=O)n3C)cc1Cl	·	1%	14%	-11%	-3%	54%	·	·
CCCCC(CC)COC(=O)c1ccc(C(=O)OCC(CC)CCCC)c(C(=O)OCC(CC)CCCC)c1 (centres undefined)	-3%	·	·	·	·	5%	·	·
CCCSc1cc(OC)c(CCN)cc1OC	·	·	·	-2%[99.4 µM]	·	·	·	·
O=C1C=CC(=O)C(Cl)=C1	20µM*	·	·	·	-16%	28µM*	?	16µM*
CC(=O)CC(c1ccc(O)cc1)c1c(O)c2ccccc2oc1=O (centres undefined)	6%	·	·	·	1%	12%	·	·
COc1ccc(/C=C2/C(=O)NC(=O)N(Cc3ccco3)C2=O)cc1	-15%	·	·	·	0%	13%	·	·
